High-throughput results as filed in PubChem BioAssay.
HepG2 viability – kills HepG2 cells in TGF-b inhibitor counter-screen. HepG2 CAGA-GFP viability, ATP luminescence, 18 h. Potency, µM (series often up to 46.1 µM), for inactives: at the top dose activity change, negative = cytotoxicity, hits mostly cytotoxic. actives 0.76% (n = 410,000). AID 588856
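CellTiter-Glo luminescence gave cytotoxicity after 18 hours at 37 degrees C. The cells were HepG2 CAGA-GFP in 1% FBS DMEM, stimulated with 500 pg/mL TGF-beta after compound addition. %Activity was normalised to no-cell wells (complete cell-killing) and DMSO (no toxicity), and curves were fitted and classified.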
TDP1 cell noCPT – qHTS for Inhibitors of human tyrosyl-DNA phosphodiesterase 1 (TDP1): qHTS in cells in absence of CPT; DT40 Tdp1-/- hTDP1 cells, no CPT, ATP luminescence, 48 h; Potency, µM (series often up to 46.2 µM), for inactives: top-dose activity change, negative = growth inhibition, actives largely listed as inhibitors; actives 15% (n = 420,000); further: on the % scale 0 is the no-effect control and ±100 the full control effect; nearly all actives have a fitted effect of over 55% in size
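Chicken DT40 Tdp1-/- cells complemented with human TDP1, screened without camptothecin (DMSO vehicle only), 400 cells/well. Compounds pin-transferred, cells incubated at 37 °C for at least 48 hr. Growth read as ATP-dependent luminescence (CellTiter-Glo, 30 min at RT).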
HT1080NT lethal – kills 2HG-producing HT-1080-NT fibrosarcoma cells. actives 1.6% (n = 360,000). HT-1080-NT fibrosarcoma viability, CellTiter-Glo ATP luminescence, 48 h. Potency, µM (highest dose often 46.1 µM), for inactives: at the top dose activity, negative = less viability, most hits filed as cytotoxic;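 further: NT is the 2HG producing partner of a matched IDH1 knockdown line; 0% = DMSO-treated cells and -100% = media-only wells without cells; nearly all actives have a fitted effect of over 55% in size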
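A 48-hour cytotoxicity screen used HT-1080-NT cells plated 2 hours before compound delivery. ATP-based CellTiter-Glo luminescence measured viability, normalized to DMSO and no-cell controls.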
DT40 TDP1 CPT – DT40-hTDP1 cell growth loss with CPT. chicken DT40 Tdp1-/-;hTDP1 cells + 20 nM CPT, ATP luminescence, 48 h. Potency, µM (series often up to 46.2 µM), for inactives: top-dose activity change, negative = growth inhibition, usual class: inhibitors. actives 12% (n = 420,000); further: on the % scale 0 is the no-effect control and ±100 the full control effect; nearly all actives have a fitted effect of over 55% in size
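Chicken DT40 Tdp1-/- cells complemented with human TDP1, 400 cells/well, exposed to compounds plus 20 nM camptothecin for at least 48 h at 37 C; viability read as ATP content by CellTiter-Glo luminescence.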
HT1080 IDH1KD tx – HT-1080 IDH1 knockdown cell toxicity (counter line). HT-1080 IDH1 knockdown viability, ATP luminescence, 48 h. Potency, µM (titrated, usually from 46.1 µM), for inactives: at the highest dose activity, negative = toxicity, usual class: cytotoxic. actives 2% (n = 360,000). AID 686971;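 further: 0% = DMSO wells and -100% = cell-free medium wells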
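Using the IDH1-knockdown HT-1080 line run in the same batch and compound series as the NT line, viability after 48 h at 37 °C was determined by CellTiter-Glo luminescence and expressed as % activity.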
TGFb SMAD3 inh – TGF-b pathway inhibition; HepG2 CAGA-GFP TGF-b/SMAD3 reporter, GFP fluorescence, 18 h; TGF-beta stimulated, 500 pg/mL final; Potency, µM (top dose mostly 46.1 µM), for inactives: at the highest dose activity, negative = inhibition, most hits filed as inhibitors; actives 1.2% (n = 410,000); further: on the % scale 0 is the no-effect control and ±100 the full control effect; nearly all actives have a fitted effect of over 65% in size
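Per well, imaged GFP fluorescence of HEPG2 CAGA-GFP cells gives the signal; cells get compound, then TGF-beta (500 pg/mL final), 18 h at 37 degrees C; %Activity versus -TGF-beta and +DMSO controls.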
* = called active by the depositor; ? = inconclusive; · = not tested or not shown. In the library only some 17% were active in any assay of this set; here they are far more common. The call rests on the fitted dose curve; in most records, active means well fitted curve in the direction sought with a large enough effect; inconclusive means small, poorly fitted or top-dose-only effect, or another doubt; inactive means no such curve, though single readings can be large; an effect the other way counts as inactive or inconclusive. Potency means the concentration at half of the fitted maximal effect.

SMILES	HepG2 viability	TDP1 cell noCPT	HT1080NT lethal	DT40 TDP1 CPT	HT1080 IDH1KD tx	TGFb SMAD3 inh
CNc1ncncc1-c1ccc(C(=O)N(C)C)cc1	·	-1.3%	·	-3.5%	·	·
CC(=O)Nc1ccc(NC(=O)C2Cc3c(-c4cccc(F)c4)ccnc3O2)cc1 (centres undefined)	-1.1%	-23.8%	-3.5%	-3.9%	-3.5%	8.7%
CC(C)(/C=N/NC(=O)CSCc1ccccc1Cl)CCC#N	-2.4%	-19.3%	6.0%	0.4%	12.1%	-8.7%
CN1CCN(c2ncc3nc(-c4ccccc4)c(=O)n(Cc4cccs4)c3n2)CC1	·	16.4µM*	·	?	·	·
Nc1ccn([C@@H]2O[C@H](COS(=O)(=O)O)[C@@H](O)[C@H]2O)c(=O)n1	3.9%	1.84µM*	1.3%	9.2µM*	-15.6%	23.9%
CCc1ccc(NC(=O)c2nc(SCc3ccccc3F)ncc2Cl)cc1	6.5%	-28.7%	·	-29.9%	·	21.4%
CCOC(=O)C1=CCN(S(=O)(=O)c2ccccc2C)C1c1ccc(C)cc1 (centres undefined)	2.5%	?	-0.7%	?	-0.8%	2.5%
CC1(C)C(CSc2nc3ccccc3[nH]2)C1(Cl)Cl (centres undefined)	-17.2%	?	-28.7%	23.1µM*	?	?
CCOc1cc(CNc2ccc(O)cc2)cc(Br)c1OCc1ccccc1	-79.2%	16.4µM*	·	23.1µM*	·	?
CCNC(=O)C1(C)CCCN1Cc1ccccc1Cl (centres undefined)	0.6%	?	27.2%	23.1µM*	20.4%	-6.1%
Cc1cc(C)cc(NC(=O)CCC(=O)Nc2nnc(C(C)C)s2)c1	-17.6%	5.7%	3.7%	-3.4%	-4.5%	?
C=CCc1ccc(OCCOCCOc2cccc3cccnc23)c(OC)c1	-27.5%	29.1µM*	-22.3%	?	-22.3%	4.0%
CCOC(=O)[C@]12CCC=C1N(Cc1ccco1)C(=O)[C@H](CC(=O)NCCCOC)C2	·	-24.3%	20.7%	0.7%	9.5%	·
COc1ccc(NC(=O)CC2Sc3ncnn3C2=O)cc1 (centres undefined)	-3.3%	11.6µM*	-2.4%	5.17µM*	-4.6%	6.6%
CCOC(=O)C1CSC(CC(=O)Nc2ccc(OC(F)(F)F)cc2)C(=O)N1 (centres undefined)	-3.1%	-15.9%	-1.1%	10.7%	-7.4%	0.7%
O=C(CNc1cccc(C(F)(F)F)c1)N/N=C/C1CCCCC1	-31.0%	6.2%	1.0%	-12.4%	0.1%	-13.3%
O=C(Nc1ccc2oc(-c3ccccc3)nc2c1)c1ccc2c(c1)OCCO2	-34.8%	16.4µM*	?	23.1µM*	?	-12.7%
Cc1ccc(N(Cc2ccccc2)C(=O)Cc2ccc(S(=O)(=O)N3CCOCC3)s2)cc1	5.5%	?	2.3%	?	0.8%	?
C[C@H](CO)N1C[C@H](C)[C@@H](CN(C)Cc2cccc(F)c2)Oc2cc(-c3cccc(C#N)c3)ccc2S1(=O)=O	-17.1%	23.1µM*	-13.0%	?	-2.1%	-1.9%
COc1ccc(/C=C/C(=O)Nc2cccnc2Cl)cc1	-50.1%	-6.8%	-8.5%	-12.5%	-7.5%	1.2%
O=C(NC1CCCCC1)c1ccc2c(c1)N(Cc1cccc(Cl)c1)C(=O)c1ccccc1S2=O (centres undefined)	4.7%	?	·	?	·	-2.9%
COc1ccc(-n2cc3c(c2-c2cccc(Br)c2)c(=O)n(C)c(=O)n3C)cc1OC	-23.3%	13µM*	·	20.6µM*	·	-11.7%
COc1ccc(CNC(=O)CCCc2nnc3n(C(C)C)c(=O)c4sccc4n23)cc1	2.4%	?	·	-28.6%	·	-5.8%
Cc1cccn2c(=O)c3cc(C(=O)NC4CCCC4)c(=N)n(CCc4ccccc4)c3nc12	-9.8%	3.66µM*	10.6%	2.91µM*	2.7%	5.2%
